PubChem BioAssay AID1347155 (National Center for Advancing Translational Sciences (NCATS), 2019)
Where “and” joins values, the source holds several entries; their conditions need not be identical. Equal entries are not always repeated. Records with an inconclusive call do not appear. Where a call stands in place of a potency, no number is given. Calls of active or inactive are those of the source. Calls come from the whole dose curve; as a rule, active = well fitted inhibition curve with a large enough effect; inconclusive = small, poorly fitted or top-dose-only effect; inactive = no such curve, though single readings can be large or run the other way. *1 amine or outer side, *2 acyl side, *3 side chain or, on linkers, in order; H or OH if unused. Where a SMILES comes first, the peptide text is derived from it. Bridges are numbered along the chain shown (N, C = ends). Roman numbers before positions name the chains, in order. [ ]: non-standard residue; d: D form. ξ: configuration not given here. Actinocin(9to1) = Cc1c2oc3c(C)ccc(C(=O)[*:1])c3nc-2c(C(=O)[*:2])c(N)c1=O; aThr = C[C@H](O)[C@H](N)C(=O)O; NMeV = CN[C@H](C(=O)O)C(C)C; ξNMeV = CNC(C(=O)O)C(C)C; ξV = CC(C)C(N)C(=O)O; Sar = CNCC(=O)O

Each compound was assayed on Zika virus NS2B-NS3 protease (linked) (assay: Optimization screen NINDS Rhodamine qHTS for Zika virus inhibitors: Linked NS2B-NS3 protease assay). Settings: fluorogenic rhodamine substrate; series mostly up to 105 µM.
Description: Avindra Nath, Ph.D., National Institute of Neurological Disorders and Stroke (NINDS), Bethesda, MD
Radhakrishnan Padmanabhan, Ph.D., Georgetown University (GU), Washington D.C.
Zika Virus causes congenital defects, including microcephaly and is associated with Guillain-Barre syndrome, eningoencephalitis and myelitis in infected adult. […] Using a target-based approach, we hope to establish a screening paradigm to uncover novel, cell-active NS2B-NS3 protease (Zika Virus) specific inhibitors from NCATS' collection of small molecules using qHTS.
Four assay panel was created to identify potential Zika Virus inhibitors. Namely, (1) GU unlinked NS2B-NS3 AMC tagged protease qHTS, (2) GU unlinked NS2B-NS3 Rhodamine tagged protease qHTS, (3) NINDS linked NS2B-NS3 AMC tagged protease qHTS, (4) NINDS linked NS2B-NS3 Rhodamine tagged protease qHTS. Active compounds were re-acquired and re-screened to confirm inhibition. Inhibitors were further screened against various confirmatory and counterscreens in dose response format.
Early Translation Branch (ETB)
National Center for Advancing Translational Sciences (NCATS), Rockville, MD
National Institute of Health (NIH), Bethesda, Maryland
For the linked assay, Nath lab (NINDS) provided the purified linked NS2B-NS3 protease which is consists of hydrophilic domain of NS2B linked to the NS3 protease domain by a flexible (-GGGGSGGGG-) linker. Control compound aprotinin is obtained from Thermo Scientific (#78432; Waltham, Massachusetts). Rhodamine110 substrate ([N-Cbz]-Nle-Lys-Arg-Arg-Rhod110-Arg-Arg-Lys-Nle-[N-Cbz]) was purchased from either Genscript or Bachem.
1536-well Protease (Rhodamine110 Substrate) Assay:
Briefly, 3 microL of enzyme (25 nM final concentration), in assay buffer (10 mM Tris-HCl pH 8.0 with 0.01% Tween 20) were dispensed into a 1,536-well solid-bottom black plate (Greiner Bio One, Monroe, NC). Twenty-three nL of compounds (final concentration range 7.28 nM to 114 microM) or control Aprotinin (final concentration range 3.47 nM to 114 microM) were transferred via Wako Pin-tool (Wako Automation, Richmond, VA). Samples were incubated (room temperature, protected from light) for 15 minutes followed by a 1 microL Rhodamine110 substrate addition (1.5 microM final concentration). Plates were then immediately read on a ViewLux High-throughput CCD imager (PerkinElmer, Waltham, MA) equipped with FITC fluorescence optics (480(20) nm excitation, 540(25) nm emission), then incubated (room temperature, protected from light) for 15 minutes (~15% conversion). The change in fluorescence intensity over the 15-minute reaction period was normalized against no-inhibitor and no-enzyme controls and the resulting percent inhibition data were fitted to a 4-parameter Hill equation. Aprotinin was used as intraplate control.

Row | SMILES | Potency
1 | C[C@H]1O[C@@H](O[C@H]2[C@@H](O)C[C@H](O[C@H]3[C@@H](O)C[C@H](O[C@H]4CC[C@@]5(C)[C@H](CC[C@@H]6[C@@H]5C[C@@H](O)[C@]5(C)[C@@H](C7=CC(=O)OC7)CC[C@]65O)C4)O[C@@H]3C)O[C@@H]2C)C[C@H](O)[C@@H]1O | inactive
2 | CO[C@H]1C[C@@H](O[C@@H]2/C(C)=C/C[C@@H]3C[C@@H](C[C@]4(CC[C@H](C)[C@@H](C5CCCCC5)O4)O3)OC(=O)[C@@H]3C=C(C)/C(=N/O)[C@H]4OC/C(=C\C=C\[C@@H]2C)[C@]43O)O[C@@H](C)[C@H]1O | 24.8 µM (active)
3 | Cn1cnc([N+](=O)[O-])c1Sc1ncnc2nc[nH]c12 | inactive
4 | CC[C@@H]1O[C@]2(C=C[C@@H]1C)C[C@H]1C[C@H](CC=C(C)[C@@H](O[C@@H]3C[C@H](OC)[C@H](O[C@@H]4C[C@H](OC)[C@H](O)[C@H](C)O4)[C@H](C)O3)[C@@H](C)C=CC=C3CO[C@@H]4[C@@H](O)C(C)=C[C@@H](C(=O)O1)[C@]34O)O2 | inactive
5 | Nc1ccn([C@@H]2O[C@H](CO)[C@@H](O)C2(F)F)c(=O)n1 | inactive
6 | COc1c(C)c2c(c(O)c1C/C=C(\C)CCC(=O)OCCN1CCOCC1)C(=O)OC2 | inactive
7 | O=C1c2c(O)ccc([N+](=O)[O-])c2C(=O)c2c([N+](=O)[O-])ccc(O)c21 | 12.7 µM (active) and 6.39 µM (active)
8 | C[S+](CC[C@H](N)C(=O)O)C[C@H]1O[C@@H](n2cnc3c(N)ncnc32)[C@H](O)[C@H]1O (stereo not given in full) | inactive
9 | CCC(CC)(NC(=O)C(C)C)C(=O)N[C@@H](CCCN=C(N)N)C(=O)NC1(C(=O)NC(c2ccc(F)cc2)c2ccc(F)cc2)CCCC1 | inactive
10 | CC(C)(C)CC(C)(C)c1ccc(OCCOCC[N+](C)(C)Cc2ccccc2)cc1 | inactive
11 | Oc1cc2ccccc2c2ccccc12 | 63.9 µM (active)
12 | N[C@H](C(=O)O)c1ccc(O)cc1 | inactive
13 | CCOc1ccc(C2C(=O)N(C3CCCCCC3)CC(=O)N2CCc2ccc(Cl)cc2)cc1OC (stereo not given) | inactive
14 | Nc1nc(=S)c2[nH]cnc2[nH]1 | inactive
15 | COc1c2occc2cc2ccc(=O)oc12 | inactive
16 | CO[C@H]1C[C@H](O[C@@H]2/C(C)=C/C[C@@H]3C[C@@H](C[C@]4(CC[C@H](C)[C@@H](C5CCCCC5)O4)O3)OC(=O)[C@@H]3C=C(C)/C(=N/O)[C@H]4OC/C(=C\C=C\[C@@H]2C)[C@]43O)O[C@@H](C)[C@@H]1O | inactive
17 | Cc1c2oc3c(C)ccc(C(=O)N[C@@H]4C(=O)NC(C(C)C)C(=O)N5CCC[C@H]5C(=O)N(C)CC(=O)N(C)C(C(C)C)C(=O)O[C@@H]4C)c3nc-2c(C(=O)N[C@@H]2C(=O)NC(C(C)C)C(=O)N3CCC[C@H]3C(=O)N(C)CC(=O)N(C)C(C(C)C)C(=O)O[C@@H]2C)c(N)c1=O (stereo not given in full) (I: T[ξV]P[Sar][ξNMeV] / II: T[ξV]P[Sar][ξNMeV]; ester I:1-I:C, II:1-II:C; linker I:N-II:N via Actinocin(9to1)) | inactive
18 | CCc1nc(N)nc(N)c1-c1ccc(Cl)cc1 | inactive
19 | Nc1ncnc2c1ncn2[C@@H]1O[C@H](C[C@@H](N)CC[C@H](N)C(=O)O)[C@@H](O)[C@H]1O | inactive
20 | O=c1cc(-c2ccccc2)oc2cc(O)c(O)c(O)c12 | 4.94 µM (active)

Row | SMILES | Potency
21 | Cc1c2oc3c(C)ccc(C(=O)N[C@@H]4C(=O)N[C@@H](C(C)C)C(=O)N5CCC[C@@H]5C(=O)N(C)CC(=O)N(C)[C@@H](C(C)C)C(=O)O[C@H]4C)c3nc-2c(C(=O)N[C@@H]2C(=O)N[C@@H](C(C)C)C(=O)N3CCC[C@@H]3C(=O)N(C)CC(=O)N(C)[C@@H](C(C)C)C(=O)O[C@H]2C)c(N)c1=O (I: [aThr]V[dP][Sar][NMeV] / II: [aThr]V[dP][Sar][NMeV]; ester I:1-I:C, II:1-II:C; linker I:N-II:N via Actinocin(9to1)) | inactive
22 | CC(C)C[C@@H](NC(=O)[C@H](Cc1ccccc1)NC(=O)c1cnccn1)B(O)O | inactive
23 | Cc1c2oc3c(C)ccc(C(=O)N[C@@H]4C(=O)N[C@H](C(C)C)C(=O)N5CCC[C@H]5C(=O)N(C)CC(=O)N(C)[C@@H](C(C)C)C(=O)O[C@@H]4C)c3nc-2c(C(=O)N[C@@H]2C(=O)N[C@H](C(C)C)C(=O)N3CCC[C@H]3C(=O)N(C)CC(=O)N(C)[C@@H](C(C)C)C(=O)O[C@@H]2C)c(N)c1=O (I: T[dV]P[Sar][NMeV] / II: T[dV]P[Sar][NMeV]; ester I:1-I:C, II:1-II:C; linker I:N-II:N via Actinocin(9to1)) | inactive
24 | CC1OC(OC2C(O)CC(OC3C(O)CC(OC4CCC5(C)C(CCC6C5CC(O)C5(C)C(C7=CC(=O)OC7)CCC65O)C4)OC3C)OC2C)CC(O)C1O (stereo not given) | inactive
25 | CC(C)C[C@H](NC(=O)[C@H](Cc1ccccc1)NC(=O)c1cnccn1)B(O)O | inactive
26 | C[C@H]1O[C@@H](O[C@H]2[C@@H](O)C[C@H](O[C@H]3[C@@H](O)C[C@H](O[C@H]4CC[C@]5(C)C6C[C@@H](O)[C@]7(C)[C@@H](C8=CC(=O)OC8)CC[C@]7(O)C6CC[C@@H]5C4)O[C@@H]3C)O[C@@H]2C)C[C@H](O)[C@@H]1O (stereo not given in full) | inactive
27 | CCCCCCCCc1ccc(CCC(N)(CO)CO)cc1 | 55.5 µM (active)
28 | NC(=O)C(=O)O | inactive
29 | CC(=O)Nc1ccc([C@H](C)C(=O)Nc2ncc(C(C)C)s2)cc1 | inactive
30 | CCOc1ccc(C2C(=O)N(C3CCCCC3)CC(=O)N2Cc2ccc(F)cc2)cc1OC (stereo not given) | inactive
31 | S=c1nc[nH]c2nc[nH]c12 | inactive
32 | Cc1ccccc1CNc1ncnc2c1ncn2C1OC(CO)C(O)C1O (stereo not given) | inactive
33 | O=C1c2cccc3c2[C@@H](CCC3)CN1[C@@H]1CN2CCC1CC2 | inactive
34 | O=C(O)c1ccc(-n2nc(-c3ccccc3O)nc2-c2ccccc2O)cc1 | 8.79 µM (active)
35 | O=C(Nc1ccc([N+](=O)[O-])cc1Cl)c1cc(Cl)ccc1O | 9.87 µM (active)
36 | CCCCOc1ccc(C2C(=O)N(C3CCCCC3)CC(=O)N2C2CCCCC2)cc1 (stereo not given) | inactive
37 | CNC(=O)c1cc(Oc2ccc(NC(=O)Nc3ccc(Cl)c(C(F)(F)F)c3)cc2)ccn1 | 16 µM (active)
38 | O[C@@H](c1cc(C(F)(F)F)nc2c(C(F)(F)F)cccc12)[C@H]1CCCCN1 | inactive
39 | CC=CCC(C)C(O)C1C(=O)NC(CC)C(=O)N(C)CC(=O)N(C)C(CC(C)C)C(=O)NC(C(C)C)C(=O)N(C)C(CC(C)C)C(=O)NC(C)C(=O)NC(C)C(=O)N(C)C(CC(C)C)C(=O)N(C)C(CC(C)C)C(=O)N(C)C(C(C)C)C(=O)N1C (stereo not given) | inactive
40 | C[C@H]1O[C@@H](O[C@H]2CC[C@@]3(C)[C@H](CC[C@@H]4[C@@H]3C[C@@H](O)[C@]3(C)[C@@H](C5=CC(=O)OC5)CC[C@]43O)C2)C[C@H](O)[C@@H]1O[C@H]1C[C@H](O)[C@H](O[C@H]2C[C@H](O)[C@H](O[C@@H]3O[C@H](CO)[C@@H](O)[C@H](O)[C@H]3O)[C@@H](C)O2)[C@@H](C)O1 | inactive
